From PubChem BioAssay AID2797 (The Scripps Research Institute Molecular Screening Center, 2010)
Out of some 320,000 compounds screened, about 820 (0.26%) were called active.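 Rule for the calls: active = activation above the mean activation of all tested compounds plus 3 SD, per screening run (cut at about 20% in these data); inactive = the rest.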 Shown is part of a subset that was picked to be rich in actives.

Target: Vasopressin V1a receptor (Homo sapiens) (UniProt P37288)
Experiment: V1R activation via calcium rise – fluorescence, CHO-V1R cells, counter-screen for OXTR agonist project, primary screen (AID 2797);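 note: signal is peak over basal fluorescence ratio across a 100 second FLIPR read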
Settings: Fluo-8 calcium fluorescence, agonist mode, at 3 µM, stronger effect = higher value, 0% DMSO, 100% 3 nM vasopressin

Sequence of Vasopressin V1a receptor (Homo sapiens) (P37288 whole entry, looked up): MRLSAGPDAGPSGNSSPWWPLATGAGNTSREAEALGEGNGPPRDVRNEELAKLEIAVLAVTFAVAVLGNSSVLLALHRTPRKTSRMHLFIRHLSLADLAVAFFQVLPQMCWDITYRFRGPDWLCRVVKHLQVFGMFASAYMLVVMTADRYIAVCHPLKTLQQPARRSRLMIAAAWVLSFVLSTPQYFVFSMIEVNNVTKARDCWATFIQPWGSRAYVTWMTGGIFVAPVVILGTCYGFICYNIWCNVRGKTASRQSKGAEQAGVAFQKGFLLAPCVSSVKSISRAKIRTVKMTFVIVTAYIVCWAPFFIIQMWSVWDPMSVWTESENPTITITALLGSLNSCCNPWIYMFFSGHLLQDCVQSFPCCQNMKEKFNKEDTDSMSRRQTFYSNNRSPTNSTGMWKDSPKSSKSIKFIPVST

Row | SMILES | activation
1 | COc1ccc(OCCNC(=O)c2cc(C3CC3)nc3c2cnn3C(C)C)cc1 | -0.36% (inactive)
2 | CC(c1ccco1)N(C(=O)Nc1ccccc1)C1CCCCC1 (stereo not given) | -0.6% (inactive)
3 | CCc1c(O)cc2n(c1=O)-c1ccccc1C2(C)C | 1.27% (inactive)
4 | O=C(CC1SC(=Nc2ccccc2F)N(CCN2CCOCC2)C1=O)Nc1ccc(F)cc1F (stereo not given) | -0.11% (inactive)
5 | O=C(c1ccc(Cl)cc1)c1ccc(OCC(O)CN2CCCCC2)cc1 (stereo not given) | 4.01% (inactive)
6 | CCC(C)C(=O)Nc1cc([N+](=O)[O-])ccc1Cl (stereo not given) | -0.34% (inactive)
7 | O=C1C=CN2CCCC2CC1 (stereo not given) | 0.74% (inactive)
8 | CC1CCN(c2c(NCc3ccc(C(=O)NCc4ccccc4)cc3)c(=O)c2=O)CC1 | 0.76% (inactive)
9 | Cc1ccc(O)c(-c2cc(C(=O)NCc3ccccc3)[nH]n2)c1 | 0.3% (inactive)
10 | Cc1cc(C)c(/C=C2\C(=O)Nc3ccccc32)[nH]1 | 23.6% (active)
11 | CCN(CC)C(CNC(=O)CSc1nnnn1-c1cccc(F)c1)c1ccco1 (stereo not given) | -0.26% (inactive)
12 | CCC(C(=O)Nc1ccc2c(c1)OCCO2)c1ccccc1 (stereo not given) | 1.12% (inactive)
13 | CCN1CCN(C(=O)CN(C)S(=O)(=O)c2ccc3ccccc3c2)CC1 | 0.47% (inactive)
14 | COc1ccc(S(=O)(=O)NCC(c2ccc(C)cc2)N2CCN(C)CC2)cc1OC (stereo not given) | 0.61% (inactive)
15 | COCCCNC(=S)NC(=O)c1ccccc1 | 1.26% (inactive)
16 | CCN(CC)c1ccc2oc(=O)c(C)nc2c1 | 24.3% (active)
17 | COc1cc(OC)c(-n2cc(-c3ccc(Cl)cc3)[nH]c2=O)cc1Cl | 38.5% (active)
18 | Cc1cccc(C(=O)OC(C)CN2CCCC2)c1 (stereo not given) | -0.62% (inactive)
19 | CCc1ccc(NC(=O)Cn2nnc(C(=O)NCc3ccc(OC)cc3)c2N)cc1 | 0.71% (inactive)
20 | CCCC(C)C(=O)Nc1ccc(NC(C)=O)cc1 (stereo not given) | 1.31% (inactive)

Row | SMILES | activation
21 | O=C(Nc1ccc(Cl)cc1)Nc1ccc(Oc2cccnc2)nc1 | 15.2% (inactive)
22 | COc1ccc(/C(N)=N/OC(=O)CCCc2ccccc2)cc1 | -0.46% (inactive)
23 | Cc1cc2c(=O)n(CC(=O)NCC(=O)Nc3ccc(C(C)C)cc3)cnc2s1 | 0.52% (inactive)
24 | COc1ccc(C(=O)NNC(=S)NC(=O)c2ccccc2[N+](=O)[O-])cc1 | -0.34% (inactive)
25 | COC(=O)Cc1ccc(NC(=S)NCc2ccc(Cl)cc2)cc1 | 10% (inactive)
26 | COC(=O)C1=C(C(=O)OC)C(c2cc([N+](=O)[O-])ccc2O)c2sc(=O)[nH]c2S1 (stereo not given) | 0.68% (inactive)
27 | COc1ccc(S(=O)(=O)N2CCOCC2)c(C)c1C | 0.14% (inactive)
28 | Cc1ccc(C(=O)NNC(=O)C(C)Oc2ccc3ccccc3c2)o1 (stereo not given) | 0.2% (inactive)
29 | CCCCN(C(=O)c1nn(C)c(=O)c2ccccc12)c1c(N)n(CCC)c(=O)[nH]c1=O | 0.08% (inactive)
30 | Cc1cccc(CN2CCC(CNC(=O)Nc3ccc(F)c(Cl)c3)CC2)c1 | 26.4% (active)
31 | Cc1ccccc1N/C(SCc1ccc(Cl)cc1)=C(/C#N)C(N)=O | -0.5% (inactive)
32 | c1ccc(-c2cc3c(NCC4COc5ccccc5O4)ncnc3s2)cc1 (stereo not given) | 1.35% (inactive)
33 | COc1ccc(C23NCCN2C(=O)c2ccccc23)cc1 (stereo not given) | -0.14% (inactive)
34 | CCOc1ccc(C2=CC(c3ccccc3)n3ncnc3N2)cc1 (stereo not given) | 0.49% (inactive)
35 | O=C(O)C1CCCN1C1=NS(=O)(=O)c2ccccc21 (stereo not given) | -0.02% (inactive)
36 | CCN1/C(=C\c2ccc3ccccc3[n+]2CC)Sc2cc(C)ccc21 | 20.7% (active)
37 | COc1ccc(C2CC(c3cccs3)Nc3nnnn32)cc1 (stereo not given) | 1.36% (inactive)
38 | Cc1cccc(NC(=O)CN2CCCN(S(=O)(=O)c3ccc(Br)s3)CC2)c1 | 1.99% (inactive)
39 | COc1ccc(CCNC(=O)CSc2nc(-c3ccc(OC)c(OC)c3)ccc2C#N)cc1 | -0.68% (inactive)
40 | Cc1onc(-c2c(Cl)cccc2Cl)c1C(=O)NNC(=O)c1c(-c2c(Cl)cccc2Cl)noc1C | 0.81% (inactive)

Row | SMILES | activation
41 | O=C(CCCN1CCc2[nH]c3ccc(F)cc3c2C1)c1ccc(F)cc1 | 23% (active)
42 | CCO[C@H]1OC(C(=O)N2CCCCCCC2)=C[C@@H](c2ccc(C(F)(F)F)cc2)[C@@H]1CCCO | -0.98% (inactive)
43 | Cc1ccc(CN2CCN(c3ccccc3Cl)CC2)o1 | -0.73% (inactive)
44 | O=C(CSc1ncnc2sccc12)N1CCN(C(=O)c2cccs2)CC1 | 1.53% (inactive)
45 | CC1CCCC(NC(=O)c2cc(S(=O)(=O)N3CCCCC3)ccc2Cl)C1C (stereo not given) | -0.2% (inactive)
46 | Cc1cc(C)nc(SC(C)C(=O)N/N=C/c2cccs2)n1 (stereo not given) | 0.12% (inactive)
47 | CC(C)(C)c1ccc(/C=C/C(=O)Nc2ncccn2)cc1 | -0.18% (inactive)
48 | CCC(C(=O)Nc1ccc(C(C)C)cc1)c1ccccc1 (stereo not given) | 40.7% (active)
49 | Cc1onc(-c2ccccc2)c1C(=O)NNC(=S)NC(=O)c1ccc(F)cc1 | 21.1% (active)
50 | Cc1ccccc1NC(=S)NC(=O)Cc1ccc(Cl)cc1 | 26.2% (active)
51 | COc1ccc(N(C(=O)c2ccc(C)cc2)S(=O)(=O)c2cccs2)cc1 | 0.59% (inactive)
52 | COCCCNC(=S)NCCNc1nc2cc(C)c(C)cc2cc1C#N | -0.33% (inactive)
53 | COc1ccc(C(=O)Nc2cc(C)ccc2NC(=O)COc2ccccc2)cc1 | 0.75% (inactive)
54 | Cn1nccc1NC(=O)CC(CC(=O)O)c1ccccc1 (stereo not given) | -0.62% (inactive)
55 | CCOc1ccc(C2NC(=S)NC3=C2CCc2ccccc23)cc1 (stereo not given) | 0.4% (inactive)
56 | CC1CCN(CC(O)COc2ccc(C(=O)c3ccccc3)cc2)CC1 (stereo not given) | 1.88% (inactive)
57 | Oc1ccc2ccc3cccc[n+]3c2c1 | 49.5% (active)
58 | CCCCc1nc2cc(C(=O)NCCc3cnn(C)c3)ccc2o1 | 1.32% (inactive)
59 | CC1CCN(CCC(=O)Nc2ccccc2)CC1 | 0.38% (inactive)
60 | Cc1cccn2c(=O)c(/C=C(\C#N)C(N)=O)c(N3CCCCCC3)nc12 | -0.28% (inactive)
